From PubChem BioAssay AID720530 (The Scripps Research Institute Molecular Screening Center, 2013)
Hit rate of the full screen: of about 1,000 compounds, about 260 (26%) were called active. Only a sample is shown. A number with no mark means an inactive call. Rule as the data show it: active = inhibition above about 21%; inactive = the rest.

target: E3 ubiquitin-protein ligase UHRF1 (Homo sapiens) (UniProt Q96T88); assay: blockers of UHRF1 binding to methyl-oligo – biochemical, TR-FRET, human UHRF1, counter-screen for MBD2 inhibitor project (AID 720530); conditions: UHRF1 binding to methylated oligonucleotide, at 4.4 µM, hits give high values;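 also: UHRF1 SRA domain binding a labeled hemimethylated CpG hairpin DNA; 0% = vehicle only and 100% = reference inhibitor with vehicle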
Sequence (Q96T88 whole entry, looked up, the tested form may be a part): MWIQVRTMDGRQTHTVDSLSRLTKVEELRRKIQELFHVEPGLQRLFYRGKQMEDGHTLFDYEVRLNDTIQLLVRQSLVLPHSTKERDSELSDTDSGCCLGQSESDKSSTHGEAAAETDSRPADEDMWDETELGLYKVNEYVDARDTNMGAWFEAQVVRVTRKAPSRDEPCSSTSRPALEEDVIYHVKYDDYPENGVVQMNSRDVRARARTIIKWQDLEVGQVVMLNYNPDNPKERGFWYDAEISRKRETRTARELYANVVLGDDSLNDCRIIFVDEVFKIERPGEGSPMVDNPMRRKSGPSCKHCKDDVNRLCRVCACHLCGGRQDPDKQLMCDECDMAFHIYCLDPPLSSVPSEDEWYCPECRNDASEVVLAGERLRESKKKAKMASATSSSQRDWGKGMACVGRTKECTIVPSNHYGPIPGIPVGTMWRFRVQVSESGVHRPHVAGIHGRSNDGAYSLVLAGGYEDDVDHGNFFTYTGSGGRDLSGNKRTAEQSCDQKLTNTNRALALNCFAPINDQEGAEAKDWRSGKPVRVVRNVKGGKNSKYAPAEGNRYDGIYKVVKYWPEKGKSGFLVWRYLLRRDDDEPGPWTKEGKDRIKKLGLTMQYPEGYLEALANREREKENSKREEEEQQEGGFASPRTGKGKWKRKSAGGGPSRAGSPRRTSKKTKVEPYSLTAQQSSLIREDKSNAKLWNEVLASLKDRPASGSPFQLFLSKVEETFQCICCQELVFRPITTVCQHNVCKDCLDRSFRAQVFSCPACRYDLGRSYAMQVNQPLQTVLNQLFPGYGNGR

Structure (SMILES) | inhibition
COc1ccc(N2C(=O)/C(=C/c3ccco3)C(=O)NC2=S)cc1 | 97.2% (active)
Cc1cc(/C=C2/C(=O)NC(=O)N(Cc3ccco3)C2=O)c(C)n1-c1ccc(C(=O)O)cc1 | 15.7%
O=C1NC(=O)N(Cc2ccco2)C(=O)/C1=C\c1ccc(-c2ccc(F)cc2)o1 | 12.8%
